According to the supplement of paper PMC7726561:
In all, about 1,100 sequences were measured (“thermal melting temperature (Tm) of peptide-HLA complex”: median about 58, lowest 2% from about 42 on). Many of the other results were omitted from the sample, so the lowest values are more common in it than they were.

Biological target: HLA-A*02:01
Assay: thermal melting temperature (Tm) of peptide-HLA complex; higher = more thermostable pHLA complex
Conditions: C1R-A*02:01
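Further: lysates heated 10 min at 37–73 °C, complexes pulled down with pan-HLA I antibody, peptide signal by DIA-MS relative to 37 °C, Tm where half the complex is unfolded.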

Compared with VLGRVNLV, HLDEAIHVL is higher in thermal melting temperature: 45.9 °C for the first, 51.9 °C for the second.

Compared with VLLGEVNIRL, SLLNPPETLNL is lower in thermal melting temperature: 55.2 °C for the first, 54.9 °C for the second.

Going from TLLGNIHAV to GLLENIPRV, the thermal melting temperature rises from 59.5 °C to 64.8 °C.

Going from YLHDQNPDAAL to VLLKARLVPA, the thermal melting temperature rises from 59 °C to 59.7 °C.

Compared with VTTDIQVKV, FLLLPGPSAA is lower in thermal melting temperature: 47.3 °C for the first, 47 °C for the second.

Compared with HLFETISQA, GLDPQGDRSFL is higher in thermal melting temperature: 54.9 °C for the first, 57 °C for the second.

Compared with FLPQGFPDSV, SIHDVTFQV is higher in thermal melting temperature: 45.8 °C for the first, 57.4 °C for the second.

Going from SMSADVPLV to ALLKIEGVYA, the thermal melting temperature falls from 61.3 °C to 59.4 °C.

Going from ILLDNDHYA to FLDPNNIPKA, the thermal melting temperature rises from 50.4 °C to 61.3 °C.

Going from YLSPDLSKV to LLDPNVKSIFV, the thermal melting temperature rises from 61.9 °C to 62.2 °C.

Going from FLDITNPKA to FLDITNPKAV, the thermal melting temperature falls from 58.3 °C to 40.7 °C.

First: AMNDILAQV
Second: KLDFANNVQL
The thermal melting temperature of the first is higher: 62.2 °C for the first, 50.3 °C for the second.

Going from ALLDQLHTL to FLSELTQQL, the thermal melting temperature falls from 62.5 °C to 59.5 °C.

Compared with VLHELTFQA, FVADGIFKA is lower in thermal melting temperature: 60.4 °C for the first, 41.1 °C for the second.

Going from VLAPHLTRA to FLSDGTIISV, the thermal melting temperature rises from 53 °C to 57.5 °C.

First: RLAEALPKQSV
Second: GVIDGHIYAV
The thermal melting temperature of the first is lower: 41.8 °C for the first, 61.7 °C for the second.

Compared with SLFPGKLEV, GLLQINDKIAL is lower in thermal melting temperature: 60.4 °C for the first, 41.7 °C for the second.

Compared with RLQEEINEV, YQLEAEFVGV is higher in thermal melting temperature: 55.3 °C for the first, 58.7 °C for the second.

Going from SLLGGVLRV to TLSDLRVYL, the thermal melting temperature rises from 55.7 °C to 64.7 °C.

Going from ALFPERITV to YLDIKGLLDV, the thermal melting temperature falls from 61.6 °C to 56 °C.

Compared with TLLDPNEKYLL, RLWNETVEL is higher in thermal melting temperature: 61.3 °C for the first, 63.7 °C for the second.

First: SIAPRMMSV
Second: FTQDSNYLL
The thermal melting temperature of the first is lower: 48.1 °C for the first, 49.1 °C for the second.

First: HIADVSHFI
Second: RIADGLPVAV
The thermal melting temperature of the first is higher: 55.3 °C for the first, 41 °C for the second.

Going from VLADQEVRL to GLNEEIARV, the thermal melting temperature rises from 58.4 °C to 64 °C.

First: IQDDMQTLYV
Second: ILANDGVLLAA
The thermal melting temperature of the first is lower: 43.4 °C for the first, 59.6 °C for the second.

First: FLIPIYHQV
Second: SLIRNLEQL
The thermal melting temperature of the first is higher: 62.7 °C for the first, 51.2 °C for the second.

First: KLLDIPGLEV
Second: YLKDLIEEV
The thermal melting temperature of the first is lower: 61.3 °C for the first, 62.8 °C for the second.

Going from YQIAEQFRV to IAPPVPLKA, the thermal melting temperature falls from 61.3 °C to 53 °C.
